Data taken from PubChem BioAssay.
Active and inactive are the calls of the source.

What was measured:
[1] = system: Plasmodium falciparum Sir2 (PF13_0152, Sir2A); assay: pfSir2 binders on small-molecule microarrays, primary screen, biochemical, small-molecule microarray, 635 nm fluorescence (AID 1098); conditions: small-molecule microarray binding, fluorescence 635 nm; higher = more signal;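 further: score merges spot fluorescence intensity with its signal-to-noise ratio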
[2] = small-molecule microarray binders of probe aDKK1, primary screen, biochemical, biotinylated probe, 635/667 nm fluorescence (AID 1099); conditions: higher = more signal;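 further: score merges 667nm spot fluorescence with signal to noise across triplicate slides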
[3] = small-molecule microarray binders of probe aCHRDL2, primary screen, biochemical, biotinylated probe, 635/667 nm fluorescence (AID 1100); conditions: higher = more signal
[4] = splicing luciferase reporter signal modulators, primary screen, spliceosome inhibition project, cell-based, HEK293, splice +/- reporter (AID 1101); conditions: luminescence, 24 h, higher = more signal, called active from +8 up or from −8 down;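 further: HEK293 cells carrying a splicing-competent luciferase reporter gene; test concentration not given here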
[5] = target: Fibroblast growth factor 10 (Homo sapiens) (UniProt O15520); assay: FGF10 binders on small-molecule microarrays, primary screen, biochemical, small-molecule microarray, 635 nm fluorescence (AID 1102); conditions: FGF10 binding, fluorescence 635 nm, higher = more signal
[6] = system: glycogen synthase kinase-3 (GSK3A per assay name; protocol says GSK3B); assay: GSK3 binders on small-molecule microarrays, primary screen, biochemical, small-molecule microarray, 635 nm fluorescence, GSK3A (AID 1103); conditions: small-molecule microarray binding, fluorescence 635 nm; higher = more signal; further: the record names both GSK3A and GSK3B
[7] = target: Epidermal growth factor receptor (Homo sapiens) (UniProt P00533); assay: EGFR binders on small-molecule microarrays, primary screen, biochemical, small-molecule microarray, 635 nm fluorescence (AID 1104); conditions: EGFR binding, higher = more signal;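 further: score merges 667 nm emission intensity with spot signal to noise over triplicate slides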
[8] = target: Follistatin-related protein 3 (Homo sapiens) (UniProt O95633); assay: FSTL3 binders on small-molecule microarrays, primary screen, biochemical, small-molecule microarray, 635 nm fluorescence (AID 1105); conditions: FSTL3 binding, higher = more signal;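 further: score merges emission near 667 nm and signal to noise per printed spot across three slides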
[9] = target: Dickkopf-related protein 1 (Homo sapiens) (UniProt O94907); assay: DKK1 binders on small-molecule microarrays, primary screen, biochemical, small-molecule microarray, 635 nm fluorescence scan (AID 1106); conditions: DKK1 binding, higher = more signal;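 further: score merges emission near 667 nm with signal to noise over three replicate slides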
[10] = system: Inhibin beta A chain (activin A); assay: INHBA (activin A) binders on microarrays, primary screen, biochemical, small-molecule microarray, 635 nm fluorescence scan (AID 1107); conditions: small-molecule microarray binding, higher = more signal;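 further: mouse activin A protein probed at 4.33 µg/mL on printed slides; score merges bound-protein fluorescence near 667 nm with spot signal-to-noise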
[11] = system: Human papillomavirus type 1a protein E7 (residues 44-93); assay: HPV1a E7 fragment binders on microarrays, primary screen, biochemical, small-molecule microarray, residues 44-93, 635 nm fluorescence (AID 1108); conditions: small-molecule microarray binding, fluorescence 635 nm; higher = more signal;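 further: E7 fragment applied at 1 µg/mL in TBST for 1 h at 4 C; score combines spot fluorescence with its signal to noise ratio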
[12] = modulators of HCV replicon luciferase signal, primary screen, HCV replication inhibitor project, Huh7 cells, luciferase reporter (AID 1109); conditions: 48 h, higher = more signal;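 further: huh7 hepatoma cells harbouring a luciferase neomycin HCV replicon reporter; luciferase luminescence as measure of HCV replicon replication; test concentration not given here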
[13] = target: Left-right determination factor 2 (Homo sapiens) (UniProt O00292); assay: LEFTY2 binders on small-molecule microarrays, primary screen, biochemical, small-molecule microarray, 635 nm fluorescence scan (AID 1110); conditions: LEFTY2 binding, higher = more signal
[14] = target: Calmodulin-1 (Homo sapiens) (UniProt P0DP23); assay: CALM1 binders on microarrays, EGTA buffer, profiling panel, biochemical, small-molecule microarray, Cy5-labelled CALM1 (AID 1111); conditions: Cy5-CALM1 binding fluorescence, higher = more signal;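 further: labelled calmodulin applied in Tris saline Tween buffer holding calcium plus EGTA and DTT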
[15] = target: Calmodulin-1 (Homo sapiens) (UniProt P0DP23); assay: calcium-bound CALM1 binders on microarrays, profiling panel, artefact control for SMM control-protein annotation, biochemical, small-molecule microarray, Cy5-labelled CALM1, plus calcium (AID 1112); conditions: Cy5-CALM1 binding fluorescence, higher = more signal;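 further: score merges spot fluorescence with signal to noise from triplicate slides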
[16] = small-molecule microarray binders of probe aWnt5a, primary screen, biochemical, biotinylated probe, 635/667 nm fluorescence (AID 1113); conditions: higher = more signal;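 further: score merges 667 nm fluorescence intensity with signal-to-noise per printed feature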
[17] = small-molecule microarray binders of probe aShh, primary screen, biochemical, biotinylated probe, 635/667 nm fluorescence (AID 1114); conditions: higher = more signal;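 further: probe is biotin-labelled aShh protein from a stem cell growth factor screen; measures binding of labelled protein to compounds printed on the slide; score merges feature fluorescence at 667 nm with signal-to-noise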
[18] = small-molecule microarray binders of probe aNog, primary screen, biochemical, biotinylated probe, 635/667 nm fluorescence (AID 1115); conditions: higher = more signal;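 further: probe is biotinylated aNog protein used at 0.15 µg/mL for 1 h at 4 C; z-score combines 667 nm fluorescence of each spot with its signal to noise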
[19] = target: Torsin-1A-interacting protein 1 (Homo sapiens) (UniProt Q5JTV8); assay: LAP1 binders from COS7 cell lysate, primary screen, small-molecule microarray, 635/667 nm fluorescence (AID 1116); conditions: COS7-hLAP1 lysate binding, 635 nm fluorescence, higher = more signal
[20] = target: Alpha-bungarotoxin (Bungarus multicinctus) (UniProt P60615); assay: alpha-bungarotoxin binders on microarray, profiling panel, artefact control for SMM control protein annotation, biochemical, small-molecule microarray, Alexa647 label, 635/667 nm fluorescence (AID 1117); conditions: alpha-BTX-A647 binding fluorescence, higher = more signal
Chain of Alpha-bungarotoxin (Bungarus multicinctus) (P60615 whole entry, looked up): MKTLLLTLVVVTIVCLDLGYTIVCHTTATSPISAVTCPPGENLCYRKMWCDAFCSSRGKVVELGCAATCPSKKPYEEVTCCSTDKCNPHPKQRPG

Chain of Left-right determination factor 2 (Homo sapiens) (O00292 whole entry, looked up): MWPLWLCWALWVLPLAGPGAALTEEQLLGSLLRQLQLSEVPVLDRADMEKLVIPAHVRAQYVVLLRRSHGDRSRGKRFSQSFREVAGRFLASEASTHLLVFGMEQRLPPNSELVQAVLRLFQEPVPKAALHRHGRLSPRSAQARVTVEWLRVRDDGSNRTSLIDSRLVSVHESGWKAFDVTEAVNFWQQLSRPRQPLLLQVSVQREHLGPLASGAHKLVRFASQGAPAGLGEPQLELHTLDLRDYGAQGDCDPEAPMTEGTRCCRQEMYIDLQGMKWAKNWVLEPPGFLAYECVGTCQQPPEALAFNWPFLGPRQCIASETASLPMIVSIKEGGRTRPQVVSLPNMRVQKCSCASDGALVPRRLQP
Chain of Epidermal growth factor receptor (Homo sapiens) (P00533 whole entry, looked up): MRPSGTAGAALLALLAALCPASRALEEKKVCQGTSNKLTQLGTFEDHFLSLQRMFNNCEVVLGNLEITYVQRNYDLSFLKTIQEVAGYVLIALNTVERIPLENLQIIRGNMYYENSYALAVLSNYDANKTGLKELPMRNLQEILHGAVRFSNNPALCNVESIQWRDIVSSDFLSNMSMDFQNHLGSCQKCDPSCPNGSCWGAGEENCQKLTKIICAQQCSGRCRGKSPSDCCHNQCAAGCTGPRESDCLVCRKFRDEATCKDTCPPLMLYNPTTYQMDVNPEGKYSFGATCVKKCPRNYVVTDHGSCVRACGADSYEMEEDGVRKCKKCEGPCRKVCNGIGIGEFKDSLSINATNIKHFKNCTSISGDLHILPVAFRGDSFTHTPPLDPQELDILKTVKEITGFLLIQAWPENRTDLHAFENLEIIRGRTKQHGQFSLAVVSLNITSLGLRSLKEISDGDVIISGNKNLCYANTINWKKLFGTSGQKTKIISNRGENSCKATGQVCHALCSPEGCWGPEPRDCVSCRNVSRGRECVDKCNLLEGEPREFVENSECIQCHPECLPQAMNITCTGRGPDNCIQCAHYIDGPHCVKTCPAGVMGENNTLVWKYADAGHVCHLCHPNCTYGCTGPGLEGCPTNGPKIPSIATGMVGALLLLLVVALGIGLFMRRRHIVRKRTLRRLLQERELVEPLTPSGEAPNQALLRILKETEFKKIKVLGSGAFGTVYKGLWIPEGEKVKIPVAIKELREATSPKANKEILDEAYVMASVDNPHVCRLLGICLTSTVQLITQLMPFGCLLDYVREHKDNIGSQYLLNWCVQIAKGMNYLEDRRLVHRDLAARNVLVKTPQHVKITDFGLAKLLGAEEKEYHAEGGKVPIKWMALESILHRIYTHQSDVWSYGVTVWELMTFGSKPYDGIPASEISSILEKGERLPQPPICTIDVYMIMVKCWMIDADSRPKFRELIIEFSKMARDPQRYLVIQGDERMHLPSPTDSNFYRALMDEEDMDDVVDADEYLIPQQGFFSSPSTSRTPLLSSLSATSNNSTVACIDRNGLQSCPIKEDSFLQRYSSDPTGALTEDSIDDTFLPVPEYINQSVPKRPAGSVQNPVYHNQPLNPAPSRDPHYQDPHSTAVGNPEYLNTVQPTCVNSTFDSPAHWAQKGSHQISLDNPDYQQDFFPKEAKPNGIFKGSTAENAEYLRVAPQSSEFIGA
Chain of Fibroblast growth factor 10 (Homo sapiens) (O15520 whole entry, looked up): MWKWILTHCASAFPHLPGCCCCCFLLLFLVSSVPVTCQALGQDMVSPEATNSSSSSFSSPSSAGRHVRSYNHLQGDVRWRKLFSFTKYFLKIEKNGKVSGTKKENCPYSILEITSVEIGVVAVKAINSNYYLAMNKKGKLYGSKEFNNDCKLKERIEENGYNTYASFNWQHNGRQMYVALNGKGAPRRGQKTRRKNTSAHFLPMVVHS
Chain of Dickkopf-related protein 1 (Homo sapiens) (O94907 whole entry, looked up): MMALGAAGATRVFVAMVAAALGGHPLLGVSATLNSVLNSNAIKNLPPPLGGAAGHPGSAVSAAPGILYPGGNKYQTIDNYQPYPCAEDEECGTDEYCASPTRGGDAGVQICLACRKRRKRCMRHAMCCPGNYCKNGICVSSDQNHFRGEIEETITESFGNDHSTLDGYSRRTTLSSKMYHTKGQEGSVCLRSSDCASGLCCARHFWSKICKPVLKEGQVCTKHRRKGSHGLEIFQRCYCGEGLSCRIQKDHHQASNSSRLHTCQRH
Chain of Follistatin-related protein 3 (Homo sapiens) (O95633 whole entry, looked up): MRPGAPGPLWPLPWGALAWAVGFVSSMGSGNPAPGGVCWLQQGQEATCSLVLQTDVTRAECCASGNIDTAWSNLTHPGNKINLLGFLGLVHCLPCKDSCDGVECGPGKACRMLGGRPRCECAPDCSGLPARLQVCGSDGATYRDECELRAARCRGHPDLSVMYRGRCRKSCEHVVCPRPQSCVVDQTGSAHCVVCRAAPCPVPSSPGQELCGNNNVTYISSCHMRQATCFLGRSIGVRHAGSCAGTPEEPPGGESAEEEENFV
Chain of Torsin-1A-interacting protein 1 (Homo sapiens) (Q5JTV8 whole entry, looked up): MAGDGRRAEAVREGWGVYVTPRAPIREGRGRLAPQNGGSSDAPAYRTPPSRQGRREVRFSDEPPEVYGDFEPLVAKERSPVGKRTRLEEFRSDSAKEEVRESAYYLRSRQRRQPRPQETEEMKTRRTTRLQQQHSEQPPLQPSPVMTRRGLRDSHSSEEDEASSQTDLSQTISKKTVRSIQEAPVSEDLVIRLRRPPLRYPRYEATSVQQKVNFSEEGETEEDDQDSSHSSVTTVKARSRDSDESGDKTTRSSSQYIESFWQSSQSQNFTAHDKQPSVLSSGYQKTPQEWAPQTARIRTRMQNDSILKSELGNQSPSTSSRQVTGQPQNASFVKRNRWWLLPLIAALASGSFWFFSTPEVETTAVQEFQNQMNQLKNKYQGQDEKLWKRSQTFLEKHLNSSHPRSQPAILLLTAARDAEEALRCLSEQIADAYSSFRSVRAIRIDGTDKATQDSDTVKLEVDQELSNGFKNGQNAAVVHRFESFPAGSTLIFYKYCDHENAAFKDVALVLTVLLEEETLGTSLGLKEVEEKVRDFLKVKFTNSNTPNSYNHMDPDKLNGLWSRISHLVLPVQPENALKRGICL

Compound | composite z-score [1] | composite z-score [2] | composite z-score [3] | z-score [4] | composite z-score [5] | composite z-score [6] | composite z-score [7] | composite z-score [8] | composite z-score [9] | composite z-score [10] | composite z-score [11] | z-score [12] | composite z-score [13] | composite z-score [14] | composite z-score [15] | composite z-score [16] | composite z-score [17] | composite z-score [18] | composite z-score [19] | composite z-score [20]
CC(C)C[C@H]1NC(=O)C([C@@H](C)OCc2ccccc2)NC(=O)[C@@]23C(=O)N[C@@H](Cc4ccccc4)C2[C@H](C)[C@@]2(C)O[C@H]2C3/C=C/C/C=C\CNC1=O (stereo not given in full) | 0.884 | -0.261 | -0.493 | -0.138 (inactive) | 1.03 | 1.12 | 0.583 | 1.47 | 0.917 | 1.24 | 0.566 | -2.23 | 0.905 | 0.216 | -0.389 | -0.118 | -0.0553 | 0.746 | 0.174 | 0.888
C=C(CCCC)/C(=C/C[C@H](OC(=O)c1ccncc1)c1ccccc1OCCO)c1cc(C(=O)OC)ccc1OC | 0.209 | -0.126 | 0.023 | -0.63 (inactive) | 0.864 | 0.325 | 0.0323 | 0.636 | 0.273 | 1.17 | 1.22 | -2.89 | -0.015 | -0.0646 | -0.636 | -0.0331 | 0.0684 | -0.305 | 0.869 | -0.056
CCCCC(=C=CC[C@H](O)c1ccc(CO)o1)CCO | 1.17 | -0.0027 | -0.485 | 0.263 (inactive) | 0.738 | 0.514 | -0.0244 | 0.484 | -0.0878 | 0.839 | 0.906 | -0.401 | 0.346 | 0.155 | -0.363 | -0.124 | 0.137 | 0.2 | 0.906 | 0.221
CN(C)CCCC[C@@H]1NC(=O)[C@@H]2C[C@H](C(=O)NCCCCCN)[C@H](c3cccc(OCCO)c3)N2C1=O | 0.789 | -0.0024 | -0.21 | -1.66 (inactive) | 0.824 | 1.16 | 0.428 | 0.567 | 0.565 | -0.401 | 1.11 | 0.663 | 0.64 | 1.77 | 0.717 | -0.174 | -0.16 | -0.301 | 1.05 | 0.293
[N-]=[N+]=Nc1ccccc1C[C@@]1(C(=O)NCC(O)CO)N=C(c2ccc(OCCCO)cc2)O[C@@H]1c1ccccc1 (stereo not given in full) | 0.973 | 0.262 | 0.9 | -0.0949 (inactive) | -0.134 | 0.119 | -1.16 | -0.932 | -1.17 | 0.0121 | 0.355 | -0.688 | -1.28 | 0.754 | 0.0985 | 0.0431 | 0.151 | 0.0308 | 1.48 | -0.422
COCCOC(=O)N1C(=O)[C@@]2(c3cc(C#CCC(C(=O)OC)C(=O)OC)ccc31)[C@H](C(N)=O)[C@H]1C(=O)O[C@H](c3ccccc3)[C@H](c3ccccc3)N1[C@@H]2c1ccc(O)cc1 | 1.09 | 0.235 | 0.283 | -1.59 (inactive) | 1.42 | 0.863 | 0.69 | 1 | 0.938 | 0.187 | 1.42 | -2.77 | 0.713 | 1.01 | 0.0194 | 0.0179 | 0.0328 | -0.543 | 1.08 | 1.61
